# PubChem BioAssay AID492949 (National Center for Advancing Translational Sciences (NCATS), 2010)
# Results filed as inconclusive are left out. Active and inactive are the calls of the source. Calls follow the shape of the dose curve; as a rule, active = well fitted activation curve with a large enough effect; inconclusive = small, poorly fitted or top-dose-only effect; inactive = no such curve, though single readings can be large or run the other way.
# Target: Relaxin receptor 1 (Homo sapiens) (UniProt Q9HBX9)
# Test: qHTS Assay for Agonists of the Relaxin Receptor RXFP1: THP1 Hit Validation; also: nearly all actives have a fitted effect of over 60% in size
# Conditions: THP1-RXFP1 cells, cAMP TR-FRET, 30 min; series mostly up to 115 µM
# Source text: The relaxin hormone is involved in the variety of biological functions in normal tissues and diseases. The role of relaxin is well-established in female reproduction and parturition, mammary gland and endometrial development, maintenance of myometrial quiescence during pregnancy. Relaxin signaling through its G protein-coupled receptor (GPCR) RXFP1 results in ECM remodeling through regulation of collagen deposition, cell invasiveness, proliferation and overall tissue homeostasis. […] Recombinant human relaxin (rhRlx) is currently being tested in clinical trials as a protective agent in congestive heart failure, in treating severe preeclampsia, and as an anti-fibrotic agent in systemic sclerosis.
# Upon relaxin binding RXFP1 activation leads to the activation of adenylate cyclase (AC) via Gs. cAMP will activate PKA, which phosphorylates many signaling proteins. Thus, detection of cAMP increase is an easy and reliable indication of relaxin receptor activation. To screen for agonists of the relaxin receptor, a THP1 cell line stably transfected with RXFP1 was used. RXFP1 activation was assayed by changes in cAMP levels as detected with a time-resolved fluorescence energy transfer (TR-FRET) cAMP detection kit.
# NIH Chemical Genomics Center [NCGC]
# NIH Molecular Libraries Probe Production Centers Network [MLPCN]
# Assay Submitter (PI): Alexander Agoulnik
# NCGC Assay Protocol Summary:
# This is a cell-based assay for cAMP second messenger response to screen for agonists of the RXFP1 receptor. The assay was conducted in the presence of a PDE4 inhibitor (Ro 20174). The cells were lysed and the cAMP levels were measured with a TR-FRET cAMP kit. Presence of cAMP in the cell lysate disrupts binding between the cryptate-labeled anti-cAMP and d2-labeled cAMP pair, leading to a decrease in the TR-FRET signal. Data were normalized to the controls for basal activity (buffer only) and 100% activity (29 nM porcine relaxin). The EC50 values were determined from concentration-response data modeled with the standard Hill equation
# 1536-well assay protocol for the THP1 RXFP1 cAMP assay:
# (1) Add 3 ul THP1 RXFP1 cell culture. 2000 cells/well in DMEM/F12, 10% FBS, 1x Pen/Strep (dispensed offline with MultiDrop Combi).
# (3) Add 23 nl compounds in DMSO solution. Final concentration was 0.5 - 58 uM.
# (4) Incubate 30 min at 37C, 5% CO2.
# (5) Add 1 ul cAMP-d2 in lysis buffer (HTRF cAMP HiRange kit, CisBio).
# (6) Add 1 ul anti-cAMP antibody-cryptate in lysis buffer (HTRF cAMP HiRange kit, CisBio).
# (7) Incubate 30 min at room temperature.
# (6) Detect the assay plate in a ViewLux plate reader (PerkinElmer) with Ex=320 nm, Em1=615 nm and Em2=665 nm.
# Keywords: relaxin, RXFP1, RXFP2, G-protein coupled receptor, cAMP, agonist, high throughput screening, MLSMR, MLSCN, NIH Roadmap, qHTS and NCGC
# Potency is read from the fitted curve at half-maximal effect.
# Relaxin receptor 1 (Homo sapiens), sequence (Q9HBX9 whole entry, looked up): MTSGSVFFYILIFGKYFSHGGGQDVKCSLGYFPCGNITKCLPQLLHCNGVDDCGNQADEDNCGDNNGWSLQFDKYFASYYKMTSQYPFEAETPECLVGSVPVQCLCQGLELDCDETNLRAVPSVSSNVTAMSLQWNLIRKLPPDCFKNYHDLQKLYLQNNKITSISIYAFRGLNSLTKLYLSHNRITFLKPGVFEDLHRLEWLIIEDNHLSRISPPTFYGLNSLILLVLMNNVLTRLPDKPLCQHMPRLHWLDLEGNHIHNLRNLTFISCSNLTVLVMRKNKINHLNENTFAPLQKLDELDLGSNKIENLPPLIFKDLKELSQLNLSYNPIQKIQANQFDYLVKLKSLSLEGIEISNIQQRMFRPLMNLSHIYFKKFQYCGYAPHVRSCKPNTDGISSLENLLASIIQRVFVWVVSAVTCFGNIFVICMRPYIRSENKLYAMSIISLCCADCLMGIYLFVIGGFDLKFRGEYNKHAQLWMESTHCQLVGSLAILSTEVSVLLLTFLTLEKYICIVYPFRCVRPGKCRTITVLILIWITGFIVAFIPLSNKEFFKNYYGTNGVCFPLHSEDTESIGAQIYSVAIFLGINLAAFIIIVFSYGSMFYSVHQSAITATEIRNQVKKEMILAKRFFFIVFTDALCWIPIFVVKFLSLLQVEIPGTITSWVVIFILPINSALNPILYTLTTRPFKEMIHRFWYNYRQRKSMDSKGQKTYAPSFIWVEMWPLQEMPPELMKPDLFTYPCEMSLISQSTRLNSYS
row,Compound,Potency
1,COc1ccc(OC)c(CNC(=O)C2CCN(C(=O)N(C)C)CC2)c1,inactive
2,Cc1ccc(-c2ccc3nnc(SCC(=O)NCC4CCCO4)n3n2)cc1 (stereo not given),inactive
3,CN(C)c1ccc(C(=S)N2CCN(S(=O)(=O)c3ccccc3)CC2)cc1,inactive
4,CCCC(=O)Nc1ncnc2c1ncn2[C@@H]1O[C@@H]2OP(=O)(O)OC[C@H]2[C@H]1OC(=O)CCC,0.69 µM (active)
5,CCOc1ccc2cc(C#N)c(SCC(=O)NC(C)CC)nc2c1 (stereo not given),6.9 µM (active)
6,CN(C)c1ccc2nc3c(=O)[nH]c(=O)nc-3n(CC(O)C(O)C(O)CO)c2c1 (stereo not given),inactive
7,CC[n+]1ccc(/C=C/c2ccc(N(C)C)cc2)c2ccccc21,inactive
8,Cc1ccc(CN(C)C(=O)c2ccccc2NC(=O)c2ccccc2)o1,inactive
9,O=S(=O)(c1cccc(-c2cn3cccnc3n2)c1)N1CCOCC1,13.8 µM (active)
10,C[C@H](Cc1ccccc1)Nc1ncnc2c1ncn2[C@@H]1O[C@H](CO)[C@@H](O)[C@H]1O,inactive
11,Cc1ccc2[nH]c3c(=S)nc[nH]c3c2c1,6.9 µM (active)
12,O=C(Nc1ccccc1C(=O)Nc1ccc(F)cc1)c1ccco1,inactive
13,CC(NC(=O)c1ccccc1NC(=O)c1ccco1)C(=O)O (stereo not given),inactive
14,COc1ccccc1CNS(=O)(=O)c1cc(CN2C(=O)c3cccnc3C2=O)ccc1OC,17.4 µM (active)
15,N#Cc1c(N)nc(SCC(=O)C23CC4CC(CC(C4)C2)C3)c(C#N)c1-c1ccc(Cl)cc1,12.3 µM (active)
16,CC(=O)c1sc(NC(=O)C(C)C)nc1C,19.4 µM (active)
17,O=C(Nc1cccc(C(F)(F)F)c1)c1ccccc1NC(=O)C1CCCCC1,inactive
18,c1ccc(COn2nnc3ccccc32)c(COn2nnc3ccccc32)c1,inactive
19,CC1(C)Cc2c(sc3c2c2ncnn2c2nnc(SCC(=O)NCc4ccco4)n32)CO1,5.49 µM (active)
20,COc1ccc(S(=O)(=O)N2CCOCC2)cc1NC(=O)CSc1nnc2ccccn12,6.9 µM (active)

row,Compound,Potency
1,Nc1nnc(CC(=O)N/N=C/c2ccc(-c3ccc(Cl)cc3Cl)o2)s1,inactive
2,C=C(C)C(=O)Nc1cccc(C2=NOC3(C2)C[C@@H](C(N)=O)N(C(=O)c2ccc(Cl)cc2)C3)c1 (stereo not given in full),inactive
3,O=C(Nc1cc(S(=O)(=O)N2CCOCC2)ccc1N1CCOCC1)c1cn2ccccc2n1,8.7 µM (active)
4,C=CCSc1nc2c(c(=O)[nH]1)C(C(C)C)C(C#N)=C(N)O2 (stereo not given),inactive
5,COC(=O)c1sc(N2C(=O)C(O)=C(C(=O)c3ccc(C)o3)C2c2ccc(F)cc2)nc1C (stereo not given),2.75 µM (active)
6,CCOC(=O)c1sc(NC(=O)CCc2ccc(OC)cc2)nc1C,17.3 µM (active)
7,O=C(O)c1cc(-c2ccco2)nc2ccc(Br)cc12,19.4 µM (active)
8,CCOP1(=O)OCC2OC(n3cnc4c(N)ncnc43)C(O)C2O1 (stereo not given),8.7 µM (active)
9,O=C(O)c1ccc(N=C2NC(=O)C(CO)(CO)S2)cc1,inactive
10,CCN(CC)S(=O)(=O)c1cccc(N=Nc2c(O)c3ccccc3oc2=O)c1,9.77 µM (active)
11,Brc1ccc2ncnc(NCc3cccnc3)c2c1,48.9 µM (active)
12,COc1cccc(C(=O)CSc2nnc(-c3cc(OC)cc(OC)c3)o2)c1,12.3 µM (active)
13,Cc1ccc(CN(C)C(=O)c2ccc3c(c2)NC(=O)CS3)o1,inactive
14,O=C(O)c1cccc(CSc2nnc(Cc3ccccc3)o2)c1,inactive
15,COC(=O)Cn1cnc2c(C#N)c3n(c2c1=O)CCCCC3,8.7 µM (active)
16,Cc1ccc(C(=O)Nc2ccccc2C(N)=O)o1,inactive
17,Cc1ccccc1OCC(=O)Nc1sc(C(=O)Nc2cccc(C)c2C)c(C)c1C#N,7.74 µM (active)
18,Cc1cc(NC(=O)c2ccccc2F)nc2c1c(=O)oc1ccccc12,19.4 µM (active)
19,O=C1/C(=C/c2ccc(O)c(O)c2)Oc2cc(O)ccc21,inactive
20,O=c1c2ccccc2cnn1Cc1n[nH]c(=S)n1-c1ccc(F)c(Cl)c1,12.3 µM (active)
